From PubChem BioAssay AID2551 (National Center for Advancing Translational Sciences (NCATS), 2010) come the findings set out here.

Screen size: about 310,000 compounds; about 17,000 (5.5%) were called active. Not shown: some 11% with an inconclusive outcome. The sample holds actives, similar compounds and a random draw of the others, so the mix is not that of the screen. A number with no mark means an inactive call. Calls follow the shape of the dose curve; as a rule, active = well fitted inhibition curve with a large enough effect; inconclusive = small, poorly fitted or top-dose-only effect, or effect the other way; inactive = no such curve, though single readings can be large or run the other way.
% is scaled to controls: 0 for no effect and ±100 for the full control effect; potency is read from the fitted curve at half-maximal effect.

Nuclear receptor ROR-gamma (Mus musculus), sequence (P51450 whole entry, looked up, the tested form may be a part): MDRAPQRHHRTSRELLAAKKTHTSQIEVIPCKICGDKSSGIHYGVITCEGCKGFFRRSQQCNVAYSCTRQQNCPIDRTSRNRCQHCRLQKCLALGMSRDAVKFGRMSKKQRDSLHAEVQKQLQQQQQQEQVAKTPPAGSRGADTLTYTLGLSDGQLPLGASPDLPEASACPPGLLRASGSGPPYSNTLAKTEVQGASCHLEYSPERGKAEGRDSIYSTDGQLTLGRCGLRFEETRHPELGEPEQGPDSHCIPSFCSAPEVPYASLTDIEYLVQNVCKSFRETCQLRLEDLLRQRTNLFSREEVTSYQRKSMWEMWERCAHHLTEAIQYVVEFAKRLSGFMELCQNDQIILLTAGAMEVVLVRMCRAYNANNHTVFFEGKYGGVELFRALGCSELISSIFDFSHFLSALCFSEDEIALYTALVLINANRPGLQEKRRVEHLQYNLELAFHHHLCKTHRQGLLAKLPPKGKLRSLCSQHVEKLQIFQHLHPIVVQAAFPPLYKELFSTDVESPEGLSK

The assay deals with Nuclear receptor ROR-gamma (Mus musculus) (UniProt P51450). The assay is described as follows: qHTS for inhibitors of ROR gamma transcriptional activity. Also: nearly all actives have a fitted effect of over 60% in size. The conditions noted are these: Drosophila S2 Gal4-RORgamma UAS-luciferase reporter, 20 h; series mostly up to 53.6 µM; activity change, negative = inhibition: at the top concentration. Put shortly:
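Stably transfected Drosophila Schneider cells are the test system, with ROR gamma fused to Gal4 and luciferase under UAS control; luminescence is read after 20 hr of 700 uM copper sulfate induction at ambient temperature.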
A general note: In qHTS, concentration-response curves come from the screen itself.
In the case of `COc1cccc(C(=O)OCc2cc(=O)oc3c(C)c(C)ccc23)c1OC`, the “activity change, negative = inhibition” value was 2.33%. Turning to `CCCCC(=O)NCc1ccc(F)cc1`, the “activity change, negative = inhibition” value was 3.75%. As for `COc1ccc(/C=C2/S/C(=N/N=C3\CC4CCC3(C)C4(C)C)NC2=O)cc1` (centres undefined), the Potency is 10 µM (active).

As for `OC(c1nc2ccccc2[nH]1)C(O)C(O)C(O)c1nc2ccccc2[nH]1` (centres undefined), the “activity change, negative = inhibition” value was 20.1%. The same measure, in the same setting: the same measure for `O=C(NCCNc1ccc([N+](=O)[O-])cc1Cl)c1ccccc1F`: -13.1% [at 1.91 µM]; for `CN1C(=O)[C@H]2[C@@H](C3CC3)N3C(=O)CN(Cc4ccccc4)C(=O)[C@@]3(C)[C@H]2C1=O`: -0.788%. With `COc1ccc(Cl)cc1C(=O)NNC(=S)NC(=O)/C=C/c1ccco1`, the Potency is 3.98 µM (active).

Turning to `Fc1cc(F)c2nc(N3CCOCC3)sc2c1`, the “activity change, negative = inhibition” value was 30.4%. On the same count and under the same terms, the same measure for `CC(=O)NCCC(=O)Nc1cc(S(=O)(=O)N2CCOCC2)ccc1N1CCOCC1`: 32.6%. Same read-out and setting: the result for `Cn1c(=O)c(=O)n(C)c2cc(S(=O)(=O)CCC(=O)N3CCCCC3)ccc21` reads -3.07%. In the case of `Cc1ccc(/C=N/NC(=O)c2cc3ccccc3cc2O)o1`, the Potency is 1.41 µM (active). For `Cc1ccc(C)c(S(=O)(=O)N2CCCOC2CNC(=O)C(=O)NC2CCCCC2)c1` (centres undefined), the “activity change, negative = inhibition” value was -12.7%.

Take `CC(C)C[C@H]1CN=C(Nc2ccccc2)N1CC1CCCCC1`: the “activity change, negative = inhibition” value is -2%. As for `COc1cc(/C=N/NC(=O)Cc2ccccc2)cc(OC)c1OC`, the “activity change, negative = inhibition” value is 0.299%. The same measure, in the same setting: the result for `Cc1c(CN2CCC(n3nccc3NC(=O)CCc3ccccc3)CC2)cnn1C` reads -18.5%. Same read-out and setting: the same measure for `COCc1ccc(C(=O)NC2CC(C)(C)Cc3c2cnn3-c2ccc(C)cc2)o1` (centres undefined): 40%. Take `Cc1cc(C)c(C2C3=C(Nc4c2c(C)nn4-c2ccccn2)c2ccccc2C3=O)c(C)c1` (centres undefined): the Potency was 2.51 µM (active). On to `O=C(Nc1ccn(Cc2ccccc2)n1)c1n[nH]c([N+](=O)[O-])c1Cl`, for which the Potency is 7.08 µM (active). Consider `O=C(O)c1ccc2c(c1)C(=O)N(NC(=O)c1ccc(O)cc1)C2=O`, for which the Potency was 11.2 µM (active). In the case of `OC(c1ccc(Cl)cc1)C(CN1CCOCC1)c1ccccc1` (centres undefined), the “activity change, negative = inhibition” value was 3.28%. On the same count and under the same terms, the result for `Cc1cc(=O)oc2c1ccc1ccccc12` reads 2.03%. On the same count and under the same terms, the same measure for `Cc1cc(NC(=O)[C@H](C)NC(=O)c2ccco2)ccc1Br`: 2.23%. Still for that read-out and setting: the same measure for `O=C(COc1ccc([N+](=O)[O-])cc1)Nc1ccc(N2CCCC2)cc1`: -9.99%. On to `Cc1ccc(OCC(=O)NC(C)c2ccccc2)cc1C` (centres undefined), for which the “activity change, negative = inhibition” value is 27%. Take `Cc1cc(C)n(CCNS(=O)(=O)c2ccc(Cl)cc2)n1`: the “activity change, negative = inhibition” value is 12.2%. Still for that read-out and setting: the result for `Cc1ccccc1N/N=C/c1ccc(N2CCOCC2)cc1` reads 11.6%; that for `O=C(CN1C(=O)CSC1=O)N1CCCC(Nc2ccc(F)cc2)C1` (centres undefined), 18%. The same measure, in the same setting: the same measure for `O=C(CNC(=O)c1cccnc1)N/N=C/c1cccnc1`: -2.45%; for `CCCn1c(C(Cc2ccccc2)NC(=O)COC)nc2ccccc21` (centres undefined): -6.17%. For `COc1ccc(CCNC(=O)c2nnc(CS(=O)(=O)c3ccccc3)o2)cc1OC`, the “activity change, negative = inhibition” value is -8.42%. As for `O=C1N/C(=N\N=C\c2ccco2)SC1Cc1ccc(F)cc1` (centres undefined), the Potency is 1 µM (active). Take `Brc1ccc2nc(N3CCCC3)sc2c1`: the “activity change, negative = inhibition” value was -43.7%. On the same count and under the same terms, the same measure for `CCOC(=O)C/C(C)=N\Nc1ccc([N+](=O)[O-])cc1[N+](=O)[O-]`: 9.42%. On to `O=C(CCn1nnc2ccccc21)OCC(=O)c1ccc([N+](=O)[O-])cc1`, for which the “activity change, negative = inhibition” value was -28.8%. For the compound `COc1ccc(/C(C)=N/NC(=O)c2ccc3nc[nH]c3c2)cc1`, the “activity change, negative = inhibition” value is 1.35%. Still for that read-out and setting: the result for `COc1cc2c(cc1OC)C(c1cccc([N+](=O)[O-])c1)=NCC2` reads 25.9%. For `CC(C)(O)C#Cc1ccc(CN2CCC(CO)(CCc3ccccc3)CC2)cc1`, the “activity change, negative = inhibition” value was 1.77%. On the same count and under the same terms, the same measure for `O=C(NC(Cc1ccc(O)cc1)C(=O)O)/C(=C/c1ccccc1)NC(=O)c1ccccc1` (centres undefined): -2.76%. On the same count and under the same terms, the same measure for `CN1/C(=C\C(=O)c2cccnc2Cl)C(C)(C)c2ccccc21`: 33.5%. For the compound `O=C(CCN1CCN(c2ccccc2)CC1)NNC(=S)Nc1ccccc1`, the Potency was 10 µM (active).

As for `O=C(CO/N=C/c1ccccc1O)NNC(=O)c1ccccc1Cl`, the Potency was 20 µM (active).

In the case of `Cc1cc(=O)oc2c(C)c(OC(C)C(=O)NC3CCN(Cc4ccccc4)CC3)ccc12` (centres undefined), the “activity change, negative = inhibition” value is 0.702%. On the same count and under the same terms, the same measure for `COc1ccc(-c2oc3ncnc(NCCCO)c3c2-c2ccc(OC)cc2)cc1`: 22.4%.

Turning to `Cc1cccc(-n2c(C)cc(/C=N/NC(N)=S)c2C)c1`, the Potency is 3.55 µM (active). Still for that read-out and setting: the result for `C=CCn1c(-c2sc(-c3ccccc3)nc2C)n[nH]c1=S` reads 2.51 µM (active). Consider `COC(=O)c1cc(OC)c(OC)cc1NC(=O)CSc1ccc(C)cc1`, for which the “activity change, negative = inhibition” value is -14.2%. Consider `CC(CCc1ccc(O)cc1)NCc1ccc(Cl)cc1Cl` (centres undefined), for which the “activity change, negative = inhibition” value was -2.34%. Regarding `O=C(CN1C(=O)S/C(=C\c2ccccc2F)C1=O)NCCCn1ccnc1`, the “activity change, negative = inhibition” value was -32.2%. Take `Cc1cc(C)c(S(=O)(=O)c2cc(F)ccc2C)c(=O)[nH]1`: the “activity change, negative = inhibition” value is 4.32%. The same measure, in the same setting: the result for `CC(=O)Nc1c2c(nn1-c1ccc(C)cc1C)CS(=O)C2` (centres undefined) reads -12.4%; that for `Cc1cccc[n+]1CC(=O)c1ccccc1`, -7.06%.

Regarding `Nc1[nH]c(=S)nc2nc(-c3ccccc3)c(-c3ccccc3)nc12`, the Potency is 3.98 µM (active). For the compound `O=C(NCc1ccc2c(c1)OCO2)c1cc(F)c(F)cc1Cl`, the activity change, negative = inhibition was -6.24% [at 1.91 µM]. For the compound `Cc1csc(NC(=S)Nc2cccc(Cl)c2)n1`, the Potency is 0.708 µM (active).
